A selection: hits, their analogues and other compounds. The true share with any hit is near 1.9%.
Vif inh: blocks HIV Vif function; HEK293T cells, Vif self-association by quenched fluorescence, imaging, 24 h; inhibition, % at 7.49 µM; 0.35% of 340,000 active; in the data active = inhibition above about 50%, passing the limit was not always enough; inconclusive = no clear call, values can overlap the other calls; inactive = below about 31%
NSD2 inh: blocks human histone methyltransferase NSD2 | AID 743445 | O96028 | inhibition, % at 12.5 µM | NSD2 peptide methylation, AlphaScreen, 120 min | 0.54% of 310,000 active; in the data active = inhibition above about 50%
Glyco luc inh: blocks N-linked glycosylation in D54 reporter cells. D54 ERlucT glycosylation luciferase reporter, 24 h; percent of 100 nM tunicamycin response. reporter increase, % at 12.5 µM. 0.23% of 360,000 active. AID 588692;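 active = mean luciferase reporter signal, scaled so untreated is 0 and the glycosylation-blocking control 100, at or above a set limit in every replicate; inconclusive = mean reaches the limit but not every replicate does; inactive = mean below the limit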;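 note: luciferase carries N-glycosylation sites so blocking glycosylation raises the light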
CaV13 FRET inh: Primary screen for inhibitors of IQ motif and Ca2+-dependent inactivation inhibitor domain binding in CACNA1D, Förster resonance energy transfer in living cells, …; HEK cells, CFP/YFP FRET ICDI-IQ, plate reader, 10 min; percent FRET-ratio fall versus neutral wells; inhibition, % at 12.3 µM; 0.098% of 340,000 active;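 active = mean replicate inhibition of at least 30% and at least 1% of replicates passing that level; inconclusive = only one of the two criteria is met; inactive = neither criterion is met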
Pemphigus Ab inh: blocks pemphigus antibody binding to human desmoglein-3. AID 588358. 0.48% of 310,000 active. binding (percent of control), % at 10 µM. DSG3-coupled beads, scFv-anti-DSG3-GFP binding, flow cytometry; hits give low values. P32926;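 active = binding more than 3 SD below its plate's average and above zero; inconclusive = below that plate limit but binding exactly zero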;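 note: hits lower antibody fragment binding to DSG3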
ATG4B inhibitor: ATG4B (human) cysteine protease inhibition | Q9Y4P1 | ATG4B cleavage of LC3-PLA2, NBD-HPC fluorescence, 1 h | inhibition, % at 8.33 µM | 0.51% of 340,000 active | AID 504462; in the data active = inhibition above about 40%
Target sequence (Q9Y4P1 whole entry, looked up): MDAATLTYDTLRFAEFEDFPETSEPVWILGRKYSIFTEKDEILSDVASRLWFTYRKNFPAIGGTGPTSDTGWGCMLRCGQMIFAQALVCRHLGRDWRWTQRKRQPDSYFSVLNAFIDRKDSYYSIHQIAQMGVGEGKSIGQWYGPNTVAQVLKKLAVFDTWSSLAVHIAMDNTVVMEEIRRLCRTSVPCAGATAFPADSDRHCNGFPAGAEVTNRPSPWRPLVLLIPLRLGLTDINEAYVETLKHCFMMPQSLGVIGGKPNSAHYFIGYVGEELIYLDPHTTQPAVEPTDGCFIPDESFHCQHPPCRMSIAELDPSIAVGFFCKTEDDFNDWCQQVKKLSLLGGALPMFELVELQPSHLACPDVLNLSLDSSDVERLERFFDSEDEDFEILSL
Of the large screens only hits and unclear results are named; the others gave an inactive call.

COc1cccc(NC(=O)/C=C/c2ccco2)c1	none
CCCC(C(=O)Nc1cccc(S(=O)(=O)N2CCCC2)c1)c1ccccc1 (stereo not drawn)	Pemphigus Ab inh 8.0
O=C(O)CCCN1C(=O)/C(=C\c2ccc(-c3nc4ccccc4s3)o2)SC1=S	Pemphigus Ab inh 74
Cc1cccc(N2CCN(C(=O)c3ccc4c(c3)NC(=O)C(CSCc3cccc(F)c3)N4)CC2C)c1 (stereo not drawn)	Vif inh 61 (no result: NSD2 inh)
NCCc1nnc(SCC(=O)Nc2ccc(Br)cc2)o1	none
COc1ccc(CC(NC(C)=O)C(=O)NC2CCN(C(=O)c3cnccn3)CC2)cc1 (stereo not drawn)	none
O=C(COC(=O)c1ccccn1)Nc1ccc2c(c1)OCO2	none
COc1ccc(OC)c(Nc2ncnc3ccccc23)c1	none
O=C(NCCc1c[nH]c2ccccc12)C(=O)Nc1ccccc1	Pemphigus Ab inh 64 (no result: Vif inh, NSD2 inh)
O=C(Cc1c(F)cccc1Cl)Nc1ccccc1-c1ccccc1	Pemphigus Ab inh 47
COc1ccc(/C=C(\C#N)C(=O)OCC(=O)NC2CC2)cc1	Pemphigus Ab inh 58
CN(C(=O)c1cccc(NC(=O)Cc2cccc(NC(=O)C3CCCN(C(=O)C4CCCC4)C3)c2)c1)C1CCC1 (stereo not drawn)	none (no result: Vif inh, NSD2 inh)
COC(=O)c1cc(-c2ccccc2)sc1N	none
O=C(COC(=O)COc1cccc(C(F)(F)F)c1)NC1CCS(=O)(=O)C1 (stereo not drawn)	none
CC1CN(C(=S)Nc2cccc([N+](=O)[O-])c2)CC(C)O1 (stereo not drawn)	none
CNc1nc(-c2ccc(S(=O)(=O)N3CCCCC3)cc2)cs1	Pemphigus Ab inh 82
CN(C)c1ccc(/C=C/C(=O)c2ccc(O)cc2)cc1	Vif inh 83.4 (no result: NSD2 inh)
Cc1ccc2c(c1)CC(C)N2S(=O)(=O)c1nnc(NC(=O)CC(C)C)s1 (stereo not drawn)	none (no result: Pemphigus Ab inh)
O=C(Nc1scc(-c2ccccc2)c1C(=O)O)c1ccccc1F	none
COc1ccc2[nH]c(C(=O)N3CCN(Cc4ccccc4)CC3)cc2c1OC	Glyco luc inh 45
Cc1ccc2c(c1)C(=O)CCN2	Vif inh 51
CC(=O)Nc1cccc(NC(=O)c2ccc(C(=O)Nc3cccc(NC(C)=O)c3)nc2)c1	none
Cn1nnc2sc3c(c2c1=O)CCCC3	Pemphigus Ab inh 79
Cc1cc(NC(=O)CSc2ccc3nnc(CCNC(=O)c4ccccc4)n3n2)no1	none
O=C(/C=C/c1ccccc1)NCc1cccnc1	none
Cc1ccc(NC(=O)CN2CCN(CCN=CC3=C(O)CC(c4ccccc4)CC3=O)CC2)cc1 (stereo not drawn)	none
COc1cc2nc(CCc3ccccc3)oc(=O)c2cc1OC	none
COc1ccc(/C=N/Nc2cc(C)nc(N3CCOCC3)n2)cc1OC	none
COc1cc(Cl)c(C)cc1NC(=O)CN1CCN(C(=O)C2CC2)CC1	Glyco luc inh 28 (no result: CaV13 FRET inh)
O=C1CCC(=O)N1CCC(c1ccc(F)cc1)c1ccco1 (stereo not drawn)	none
CC(=O)c1cccc(NC(=O)C2Cc3c(-c4ccc5c(c4)OCO5)ccnc3O2)c1 (stereo not drawn)	none (no result: Pemphigus Ab inh, ATG4B inhibitor)
CN(C)CCc1cc2c(c3c1ccc1ccccc13)OCO2	Glyco luc inh 78
CC(=O)Nc1ccc2c(c1)C(=Nc1cccc(C)c1)c1ccccc1-2	none (no result: NSD2 inh)
O=C(N/N=C\C=C\c1ccc([N+](=O)[O-])o1)c1cccs1	Glyco luc inh 41
Cc1ccc(/C=N/c2sc3c(c2C#N)CCCCC3)o1	none
CN(C(=O)COC(=O)c1ccc(-c2ccc(O)cc2)cc1)C1CCS(=O)(=O)C1 (stereo not drawn)	Pemphigus Ab inh 69.9 (no result: NSD2 inh)
CCc1ccc(OCC(=O)c2c(O)c3ccccc3oc2=O)cc1	Pemphigus Ab inh 50
CC1CCCCN1Cc1c(O)ccc2c(=O)c(-c3nc4ccccc4s3)coc12 (stereo not drawn)	CaV13 FRET inh 44
CC(C)Cn1nc(NC(=O)c2cccs2)c2cc3ccccc3nc21	none
CNc1snc(C)c1C(=O)OCC(=O)c1ccc(OC)c(F)c1	none (no result: Pemphigus Ab inh)
O=C(/C=C/c1ccco1)NCc1ccco1	Pemphigus Ab inh 80
COc1ccc(NC(=O)c2sc3nc(-c4cccnc4)ccc3c2N)cc1	Vif inh 92
c1ccc(Cc2nnc(Sc3ccccc3)c3ccccc23)cc1	Glyco luc inh 36
Cc1ccc2nc(/C(C#N)=C/c3cn[nH]c3-c3ccc(F)cc3)[nH]c2c1	Glyco luc inh 32 (no result: CaV13 FRET inh)
Cc1cc(N2CCOCC2)nc2ccc(NC(=S)N3CCN(c4ccccc4)CC3)cc12	Pemphigus Ab inh 1.0
COc1ccc(NC(=O)COC(=O)Cc2c[nH]c3ccccc23)cc1Cl	Vif inh 55
C[C@@]12C(=O)Nc3ccc(Br)cc3C(=O)N1[C@H]1c3ccccc3OC[C@@H]1[C@@H]2c1ccccc1	Glyco luc inh 27 (no result: NSD2 inh, CaV13 FRET inh)
CCC(=O)N1CCc2cc(Br)cc(S(=O)(=O)NCCCN(C)Cc3ccccc3)c21	none
CC(C)(C)c1ccc(C(=O)NNC(=O)c2cccc(Br)c2)cc1	Glyco luc inh 203 (no result: Pemphigus Ab inh)
Cc1noc(C)c1CSc1nc2[nH]ncc2c(=O)n1-c1ccccc1	Glyco luc inh 42 (no result: Vif inh, CaV13 FRET inh)
COc1ccc(NS(=O)(=O)c2ccc(Cl)c(NC(=O)c3ccccc3F)c2)cc1	none
Cc1ccc(C(=O)COC(=O)CNS(=O)(=O)c2ccc(C)cc2)cc1	none
COc1cccc(NC(=O)c2ccc(-c3ccc([N+](=O)[O-])cc3)o2)c1	Pemphigus Ab inh 84
COCCCn1nnnc1SCC(=O)N1c2ccccc2CC1C (stereo not drawn)	none
Cc1cc(C(=O)N2CCN(c3ncccn3)CC2)sc1-c1ccccc1	none
O=C(Oc1ccccc1)c1cc(O)c(O)c(O)c1	NSD2 inh 116 (no result: Vif inh, CaV13 FRET inh, Pemphigus Ab inh, ATG4B inhibitor)
O=C(NCCCn1ccnc1)C(=O)NCC(c1ccco1)N1CCN(c2ccccc2)CC1 (stereo not drawn)	none (no result: NSD2 inh)
Cc1c(Cl)c([N+](=O)[O-])nn1CC(=O)NC(C)c1ccccc1 (stereo not drawn)	none
O=C(/C=C/c1ccc(Br)o1)OCc1nc2ccsc2c(=O)[nH]1	Pemphigus Ab inh 50 (no result: NSD2 inh, CaV13 FRET inh)
COc1ccc2c(c1OC)C(=O)N(c1ccccc1)C2=O	none
O=C(NC1C=CS(=O)(=O)C1)c1sc2ccccc2c1Cl (stereo not drawn)	Glyco luc inh 32
Cc1ccc(-n2sc3ccccc3c2=O)cc1	none (no result: Pemphigus Ab inh)
CCc1ccc(/C(C)=N/NC(=O)CNC(=O)/C=C/c2ccco2)cc1	Pemphigus Ab inh 64 (no result: NSD2 inh, CaV13 FRET inh)
O=C(c1cc2ccccc2oc1=O)N(Cc1ccco1)Cc1cccs1	Vif inh 59

Compound activity: PubChem BioAssay, several laboratories
